Bioassay records from PubChem.
Lassa entry inh – qHTS for Inhibitors of binding or entry into cells for Lassa Virus; Potency, µM (doses to about 37.9 µM), most hits filed as inhibitors; 300,000 tested, 1.2% active; Lassa virus pseudotype entry inhibition, cell reporter; calls by dose curve; tested in HEK293 cells; also: nearly all actives have a fitted effect of over 50% in size
Marburg entry inh – qHTS for inhibitors of binding or entry into cells for Marburg Virus | Potency, µM (series often up to 37.8 µM), hits mostly inhibitors | Marburg virus pseudotyped entry inhibition, cell reporter | 300,000 tested, 1.8% active; calls by dose curve; tested in HEK293 cells
HCMV inh – qHTS Assay for inhibitors of the human cytomegalovirus (HCMV). activity change, negative = inhibition, % at 57.5 µM. 410,000 tested, 4.5% active. HFF cells, HCMV-luciferase reporter, 72 h; hits give low values; in the data active = activity change below about -60%; inconclusive = no clear call, values can overlap the other calls; inactive = above about -39%
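After 16 h attachment at 37C, HFF cells received test compound and HCMV-luciferase (1 PFU/cell); reporter luminescence read 72 h later, data normalized against buffer-only and known inhibitor Salinomycin.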
FMDV antiviral – High Throughput Screening for Foot and Mouth Disease Virus Antivirals | Potency, µM (doses to about 57.9 µM), hits mostly inhibitors | FMDV antiviral cell-based qHTS | 410,000 tested, 1.2% active; calls by dose curve; tested in HEK293T cells; also: read-out not given here; nearly all actives have a fitted effect of over 45% in size
Each line names hits and unclear results; the compound was inactive in the other large screens; ! = not confirmed by another sample. Sampled rows, rich in hits. Any-hit rate of the full collection: about 6.2%.

CCOc1cc(NC(=S)NCCCN(C)C)c(OCC)cc1NC(=O)c1cccs1	Marburg entry inh inconclusive, HCMV inh -64
CC[n+]1c(/C=C2/C=C(C)CC(C)(C)C2)sc2ccc(OC)cc21	Lassa entry inh inconclusive, Marburg entry inh inconclusive, HCMV inh -87, FMDV antiviral 20µM
Oc1cccc(C(Nc2ccccn2)c2ccc3cccnc3c2O)c1Cl (stereo not given)	Lassa entry inh inconclusive, Marburg entry inh inconclusive, HCMV inh -82
N#Cc1c(N)nc(SCc2ccccn2)c(C#N)c1-c1cccs1	Lassa entry inh inconclusive, HCMV inh -69
CCC1=C/C(=C/c2sc3ccccc3[n+]2CC)CC(C)(C)C1	FMDV antiviral inconclusive
Cc1ccc(OCC(=O)N/N=C/c2ccc([N+](=O)[O-])o2)cc1	HCMV inh inconclusive
CCCCOCCCNC(=S)Nc1ccc(S(=O)(=O)N2CCOCC2)cc1	none (no result: Lassa entry inh, Marburg entry inh)
Cc1ccc(Cl)cc1N1CCN(c2ncnc3c2nc2n3CCCCC2)CC1	FMDV antiviral inconclusive (no result: Marburg entry inh)
COc1cc(CNc2nc(C)c([N+](=O)[O-])c(C)c2C#N)cc(OC)c1OC	Lassa entry inh inconclusive, Marburg entry inh inconclusive, FMDV antiviral 25.1µM
O=C(COc1ccc(C(=O)O)cc1)Nc1cccc(C(F)(F)F)c1	none
Cc1c(C)c2ccc(OCC(=O)Nc3ccccn3)c(C)c2oc1=O	HCMV inh -84 (no result: Lassa entry inh, Marburg entry inh)
Cc1nc(NCc2ccccn2)c2ccccc2n1	Marburg entry inh inconclusive, HCMV inh -84.2, FMDV antiviral inconclusive
CCC(C)(C)n1nnnc1C(c1cccnc1)N1CCN(c2cccc(C(F)(F)F)c2)CC1 (stereo not given)	Lassa entry inh inconclusive, Marburg entry inh 13µM
CCc1ccccc1Nc1cc(C(=O)NCCCN(C)C2CCCCC2)c2ccccc2n1	Lassa entry inh inconclusive, Marburg entry inh inconclusive
CCC1C/C(=C\c2cccnc2)C(=O)/C(=C/c2cccnc2)C1 (stereo not given)	Lassa entry inh 4.47µM, Marburg entry inh 5.8µM, HCMV inh -98.3, FMDV antiviral 3.55µM
CCCCC(O)(c1ccc(CC)cc1)C(CN1CCOCC1)c1ccccc1 (stereo not given)	HCMV inh -71 (no result: Lassa entry inh, Marburg entry inh)
CC(NC(=O)c1cc(F)ccc1F)c1nnc2n1CCN(Cc1ccccc1O)CC2 (stereo not given)	none (no result: Lassa entry inh, Marburg entry inh, HCMV inh)
CCCN1C2CCCC1CC(NC(=S)Nc1ccc(OC)cc1)C2 (stereo not given)	HCMV inh -64 (no result: Lassa entry inh, Marburg entry inh)
Cc1ccc(NC(=O)Cn2c(=O)ccc3cc(S(=O)(=O)N4CCC(C)CC4)ccc32)cc1C	none (no result: Marburg entry inh)
COc1ccc(C(=O)CSc2ccc(-c3ccccc3)nn2)cc1	none
C/C=C/c1ccc(OCC(=O)Nc2ccncc2)c(OC)c1	HCMV inh -83 (no result: Lassa entry inh, Marburg entry inh)
COc1ccc(NC(=O)c2ccco2)cc1NC(=O)COc1ccc(C)cc1C	HCMV inh -66, FMDV antiviral inconclusive
CC1CCc2c(sc3nc(C(C)(C)C)nc(N4CCN(C(=O)CCl)CC4)c23)C1 (stereo not given)	Lassa entry inh inconclusive, Marburg entry inh inconclusive, HCMV inh -103, FMDV antiviral 20µM
CC(=O)c1c[nH]c(C(=O)NCC2CCCO2)c1 (stereo not given)	none
CCc1ccccc1NC(=O)CNC(=O)c1n[nH]c(=O)c2ccccc12	FMDV antiviral 25.1µM (no result: Lassa entry inh, Marburg entry inh)
Cc1c(NS(=O)(=O)c2ccccc2)c(=O)n(-c2ccccc2)n1C	Marburg entry inh inconclusive
Cc1ccc(-n2nc(-c3ccc(F)cc3)c3cnc4cc5c(cc4c32)OCO5)cc1C	none
COc1ccc(-c2nn(-c3ccccc3)cc2C(=O)Nc2nccs2)cc1	Marburg entry inh inconclusive, FMDV antiviral inconclusive
COc1ccc(C(=O)N/N=C\c2coc3ccc(Cl)cc3c2=O)cc1	HCMV inh -63, FMDV antiviral inconclusive (no result: Lassa entry inh, Marburg entry inh)
COc1ccc2oc(=O)c(C(=O)NCCc3c(C)[nH]c4ccc(F)cc34)cc2c1	Lassa entry inh inconclusive, Marburg entry inh inconclusive
CN(C)c1nnnn1-c1ccc(Cl)cc1Cl	none
O=C1/C(=C/c2ccccc2)CCCc2ccccc21	Lassa entry inh inconclusive
COC(=O)C1Cc2ccccc2CN1C(=O)CCl (stereo not given)	Lassa entry inh inconclusive, Marburg entry inh 7.1µM, HCMV inh inconclusive, FMDV antiviral 22µM
O=C1C=C(N2CCOCC2)c2ccccc2C1=O	Lassa entry inh inconclusive, Marburg entry inh 2.51µM, HCMV inh -96.7, FMDV antiviral inconclusive
CCc1ccc(NS(=O)(=O)c2ccc3[nH]cc(C(=O)NC4CCCC4)c(=O)c3c2)cc1	Marburg entry inh inconclusive
Cc1cc(C(=O)COC(=O)c2cc(O)c3ccccc3c2O)c(C)n1CC1CCCO1 (stereo not given)	Marburg entry inh inconclusive (no result: HCMV inh)
CCCCNC(=O)C(CC)Sc1nc2ccccc2c(=O)n1CCc1ccc(OC)c(OC)c1 (stereo not given)	Lassa entry inh inconclusive (no result: Marburg entry inh)
COc1cc(CNCCc2ccccc2)ccc1OCC(=O)NC(C)(C)C	Marburg entry inh 11µM
CCc1ccc(C2c3[nH]c4ccccc4c3CCN2C(=O)c2ccc(=O)n(C)n2)cc1 (stereo not given)	Lassa entry inh inconclusive, Marburg entry inh 11µM
COc1ccc2ccc(O)c(CN(C)CC(=O)Nc3ccccc3C(F)(F)F)c2c1	none
CCCCn1c(=O)n(-c2ccc(Br)cc2F)c(=O)c2c3c(sc21)CN(C(C)=O)CC3	none (no result: Lassa entry inh)
N#CC(C#N)[C@@H](c1ccsc1)c1c(-c2ccccc2)[nH][nH]c1=O	none (no result: Lassa entry inh, HCMV inh, FMDV antiviral)
CC(C)(C)c1cc(C(=O)Nc2ccc(F)cc2)n(Cc2ccc(F)cc2)n1	HCMV inh -92, FMDV antiviral inconclusive (no result: Lassa entry inh, Marburg entry inh)
O=C(O)c1cccc2c1C(=O)c1ccc(-c3ccc(F)cc3OCc3ccccc3)cc1S2(=O)=O	none (no result: Lassa entry inh, Marburg entry inh, HCMV inh)
CC1CCN(CC(O)COc2ccc(F)cc2)CC1 (stereo not given)	none (no result: Lassa entry inh, Marburg entry inh)
CCN1C(=O)/C(=C2\C=CC3=C(CCCC3)N2CC)SC1=S	none (no result: Lassa entry inh, HCMV inh, FMDV antiviral)
Cc1ccc(Cl)cc1N1CCN(C(c2cccnc2)c2nnnn2C2CCCCC2)CC1 (stereo not given)	Lassa entry inh inconclusive, Marburg entry inh 15µM! (no result: FMDV antiviral)
CCOC(=O)c1sc(=S)n(-c2ccc(OC)cc2)c1C	none
CN(Cc1ccc(F)cc1)C(=O)c1cccc(S(=O)(=O)N2CCN(c3ccc(F)cc3)CC2)c1	Lassa entry inh inconclusive, Marburg entry inh inconclusive, FMDV antiviral inconclusive
CCOC(=O)Cc1csc(NC(=O)CSc2ncnc3c2cnn3-c2ccc(OC)cc2)n1	Lassa entry inh 2µM, Marburg entry inh inconclusive, FMDV antiviral 22µM
CC(Nc1oc(-c2ccc(COc3ccc(Cl)cc3)o2)nc1C#N)c1ccccc1 (stereo not given)	HCMV inh -74
CCCN1C/C(=C/c2cccc([N+](=O)[O-])c2)C(=O)/C(=C/c2cccc([N+](=O)[O-])c2)C1	Lassa entry inh 2µM, Marburg entry inh inconclusive, HCMV inh -105, FMDV antiviral 2.5µM
CC1CC(C)CN(C(=O)CSC2=Nc3ccccc3C3=NC(Cc4c[nH]c5ccccc45)C(=O)N23)C1 (stereo not given)	Lassa entry inh 2.59µM, Marburg entry inh inconclusive (no result: HCMV inh)
COc1ccc(O)c(CN2CCC3(CC2)c2ccccc2[C@@H](NC(=O)c2cccc(F)c2)[C@@H]3OC)c1	none (no result: Lassa entry inh, Marburg entry inh, HCMV inh)
COc1ccc(C(=O)Nc2ccc(S(=O)(=O)N3CCCCC3)cc2)cc1	HCMV inh inconclusive
C=CCn1c(O)c(N=NC(=O)OCC)c2ccccc21	HCMV inh -64.3
CC1=Nc2ccccc2/C1=C/c1c(O)n(C)c(=O)[nH]c1=O	Marburg entry inh inconclusive, FMDV antiviral 31.6µM
COc1ccc(OC)c(NC(=O)Cn2cc(C(=O)c3ccc(Cl)cc3)c(=O)c3cc(OC)ccc32)c1	none
CC(=O)N1CCCc2cc(S(=O)(=O)N3CCCCC3)ccc21	none (no result: Marburg entry inh)
N#C[C@@H](C(=O)NC1CCCCC1)c1nc2ccccc2nc1N1CCN(c2ccccc2F)CC1	none (no result: Lassa entry inh, HCMV inh, FMDV antiviral)
